ATXN2 expr inh – ATXN2 expression inhibition; 360,000 tested, 0.72% active; HEK-293 ATXN2-luciferase reporter, luminescence, 24 h; AID 1745845; Potency, µM (titrated, usually from 57 µM), for inactives: top-dose activity change, negative = inhibition, most hits filed as inhibitors; also: % is scaled to controls: 0 for no effect and ±100 for the full control effect; nearly all actives have a fitted effect of over 55% in size
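ATXN2-luciferase reporter cells (luciferase flanked by upstream and downstream ATXN2 gene portions) were treated 24 h at 37 °C with compounds at up to 57 uM. SteadyGlo luminescence gave expression; GF-AFC fluorescence gave viability.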
KB-3-1 tox – KB-3-1 parental cell cytotoxicity | KB-3-1 viability, CellTiter-Glo ATP luminescence, 72 h | 400,000 tested, 1.4% active | Potency, µM (highest dose often 46.1 µM), actives largely listed as cytotoxic; also: % is scaled to controls: 0 for no effect and ±100 for the full control effect; nearly all actives have a fitted effect of over 60% in size
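Using CellTiter-Glo luminescence, growth of non-resistant KB-3-1 adenocarcinoma cells is assessed 72 h after pin-tool compound addition at 37 °C. Normalized responses across the concentration series yield fitted curves.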
HepG2 tox – kills HepG2 cells in TGF-b inhibitor counter-screen. HepG2 CAGA-GFP viability, ATP luminescence, 18 h. 410,000 tested, 0.76% active. Potency, µM (highest dose often 46.1 µM), for inactives: top-dose activity change, negative = cytotoxicity, usual class: cytotoxic
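CellTiter-Glo luminescence gave cytotoxicity after 18 hours at 37 degrees C. The cells were HepG2 CAGA-GFP in 1% FBS DMEM, stimulated with 500 pg/mL TGF-beta after compound addition. %Activity was normalised to no-cell wells (complete cell-killing) and DMSO (no toxicity), and curves were fitted and classified.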
ATXN viability – viability counter-screen for ATXN expression inhibitors. S2 cells (HEK-293 line with an ATXN2-luciferase reporter) viability, CellTiter-Fluor protease fluorescence, 24 h. AID 651635. Potency, µM (series often up to 56.7 µM), hits mostly cytotoxic. 400,000 tested, 0.49% active; also: nearly all actives have a fitted effect of over 40% in size
TGFb SMAD3 inh – inhibitors of TGF-b signaling | HepG2 CAGA-GFP TGF-b/SMAD3 reporter, GFP fluorescence, 18 h; TGF-beta stimulated, 500 pg/mL final | AID 588855 | Potency, µM (titrated, usually from 46.1 µM), inactives show at the highest dose activity, negative = inhibition, actives largely listed as inhibitors | 410,000 tested, 1.2% active; also: % is scaled to controls: 0 for no effect and ±100 for the full control effect; nearly all actives have a fitted effect of over 65% in size
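HEPG2 CAGA-GFP reporter cells (1000/well, DMEM with 1% FBS) received compounds, then recombinant TGF-beta at 500 pg/mL final for 18 hours at 37 degrees C. Per-cell GFP summed per well was normalised to unstimulated and stimulated DMSO controls before curve fitting.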
KB-V1 MDR tox – KB-V1 MDR subline cytotoxicity; KB-V1 MDR cells viability, CellTiter-Glo, 72 h; Potency, µM (titrated, usually from 46.1 µM), hits mostly cytotoxic; 400,000 tested, 3.4% active; AID 1347076; also: % is scaled to controls: 0 for no effect and ±100 for the full control effect; nearly all actives have a fitted effect of over 60% in size
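KB-V1, DMEM (no phenol red) + 10% FBS; cpd pin-transferred, titration series; 72 h, 37 degrees C; CellTiter-Glo, luminescence. Data normalized, curve-fit.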
* = called active by the depositor; i = inactive; u = inconclusive; x = no result shown. In the library only some 5.9% were active in any assay of this set; here they are far more common. Calls follow the shape of the dose curve; as a rule, active = well fitted curve in the direction sought with a large enough effect; inconclusive = small, poorly fitted or top-dose-only effect, or another doubt; inactive = no such curve, though single readings can be large; an effect the other way counts as inactive or inconclusive. Potency is read from the fitted curve at half-maximal effect.

SMILES	ATXN2 expr inh	KB-3-1 tox	HepG2 tox	ATXN viability	TGFb SMAD3 inh	KB-V1 MDR tox
CCCCN1CC(c2nc3ccccc3n2CCCCOc2cc(C)cc(C)c2)CC1=O (centres undefined)	u	i	-106%	u	u	i
COc1ccc(C(C(=O)NC2CCCCC2)N(Cc2cccs2)C(=O)Cc2c[nH]c3ccccc23)cc1OC (centres undefined)	-14%	u	-1%	i	-1%	8.2µM*
Cc1c(C(=O)N2CCN(Cc3ccccc3)CC2)sc2ncnc(N3CCOCC3)c12	-3%	i	-21%	i	1%	18µM*
CCC(=O)NC(c1cc(Cl)c2cccnc2c1O)C(C)C (centres undefined)	7.1µM*	i	-42%	u	2.8µM*	u
Cc1cc(-n2c(C)cc(C(=S)N3CCOCC3)c2C)ccc1Br	-16%	u	1%	i	8%	8.2µM*
Cc1ccccc1Nc1sc(C(=O)c2ccc(F)cc2)c(N)c1C(=O)NCCc1ccccc1	-29%	i	13µM*	u	u	u
O=C(c1ccccc1)c1nn(-c2ccccc2)c2nnc(Cc3ccccc3)c(=O)n12	-16%	u	0%	i	-9%	u
CC(=O)OCCSc1c(-c2ccccc2)c2cc(Cl)ccc2[nH]c1=O	4%	i	-54%	i	u	23µM*
CCN(CC(=O)NCCc1ccc(F)cc1)Cc1nc2ccccc2c(=O)[nH]1	x	i	-34%	i	-7%	u
NC(=O)c1c(NC(=S)Nc2ccccc2)sc2c1CCCC2	29%	i	0%	i	0%	i
COC(=O)CNC(c1ccccc1Cl)c1cc(Br)ccc1NS(=O)(=O)c1ccc(C)cc1 (centres undefined)	-14%	u	-2%	u	u	18µM*
COc1cccc(C(=O)NC(=NCCc2c[nH]c3ccc(OC)cc23)Nc2nc(C)cc(C)n2)c1	-11%	i	-28%	i	2%	23µM*
Cc1cc(/C=C2\SC(=Nc3ccc(F)cc3)NC2=O)c(C)n1-c1ccc(S(N)(=O)=O)cc1	u	6.5µM*	25%	u	u	i
O=C(c1cccc(S(=O)(=O)N2CCCC2)c1)N1CCN(c2ccccc2F)CC1	-8%	i	-12%	i	19%	6.5µM*
Cc1cc(C(=O)CSc2nnc(-c3cccc(F)c3)n2N)c(C)n1Cc1ccc2c(c1)OCO2	-30%	u	-49%	i	0%	2.6µM*
c1ccc(COc2ncnc3c2ncn3CCCNCC(c2ccccc2)c2ccccc2)cc1	u	u	11µM*	x	16µM*	u
Cc1cc(=O)[nH]c(SCC(=O)Nc2ccc(S(=O)(=O)N3CCOCC3)cc2)n1	-10%	i	-1%	i	38%	i
COc1ccccc1N1CCN(C(=O)NCc2ccc(Cl)cc2)CC1	-8%	i	-12%	i	0%	i
C/C=C/c1ccc(OCCOc2cc(C=O)ccc2OC)c(OC)c1	73%	i	-22%	i	u	15µM*
Cc1sc2ncnc(NCc3ccco3)c2c1C	u	6.5µM*	-6%	i	-25%	2.6µM*
Cc1onc(-c2ccccc2Cl)c1C(=O)N(Cc1nc(-c2ccccc2)no1)C1CCCCC1	-17%	u	3%	i	-1%	18µM*
COc1cc(CNC(=O)c2cnn(-c3ncc4c(n3)-c3ccccc3CC4)c2C)cc(OC)c1OC	x	x	x	i	x	x
COc1cccc(CNc2nc3cc(-c4cccc(Cl)c4)sc3c(=O)n2C)c1OC	0%	15µM*	-22%	i	u	8.2µM*
CCOC(=O)c1c(CSc2ccccc2)n(C)c2cc(Br)c(O)c(CN(C)C)c12	u	i	-25%	i	u	u
CC(C)(C)NC(=O)c1cccc(NC(=O)c2ccc3c(c2)C(=O)N(C(C)(C)C)C3=O)c1	-12%	i	-29%	i	u	u
